Assay results as given in PubChem BioAssay AID1259415 (National Center for Advancing Translational Sciences (NCATS), 2018).
“And” between values parts separate entries of the source, which are not always exact repeats. Equal entries are not always repeated. The campaign covered roughly 410,000 compounds. About 18,000 (4.4%) were called active. Inconclusive results (about 7%) are left out. Cut-off read from the data, not from the text of the source: active = activity change below about -60%; inconclusive = no clear call, values can overlap the other calls; inactive = above about -39%. Only a selection was taken, and actives are over-represented in it overall. A structure can be active in one record and inactive in another.

Test: qHTS Assay for inhibitors of the human cytomegalovirus (HCMV)
Details: HFF cells, HCMV-luciferase reporter, 72 h; at 57.5 µM; stronger effect = lower value
In short: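 Cell-based, HFFs, 1000 cells/well, 16 h 37C; cpds in DMSO + HCMV-luc, MOI 1 PFU/cell; 72 h 37C; OneGlo luminescence after 5 min RT; norm. to buffer vs Salinomycin 10uM.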
% is set by controls: 0 for no effect and ±100 for the full control effect.

SMILES	activity change, negative = inhibition
COc1ccc(C2=NS(=O)(=O)N(C)C(C(=O)NC(C)c3ccccc3)=C2)cc1 (stereo unspecified)	-13.9% (inactive) and -20.9% (inactive)
O=C(Nc1ccccc1N1CCCCC1)c1ccc2nccnc2c1	-62.2% (active)
O=c1oc2ccccc2cc1-c1cn(-c2ccccc2)c(=S)[nH]1	-86.5% (active)
Cc1[nH]c2ccc(S(N)(=O)=O)cc2c1C	28% (inactive)
CCCN(CCC)CCCNC(=O)CNC(=O)c1nn(-c2ccc(OC)cc2)c(=O)c2ccccc12	-0.192% (inactive)
CCC(=O)c1cc(F)ccc1OCC(=O)Nc1ccc2c(c1)OCCO2	-17.8% (inactive)
Cc1[nH]c2ccccc2c1/C=C(/C#N)C(=O)NC(C)C	-36.7% (inactive)
C=CCN1C(=O)C(O)(CC(=O)c2ccccn2)c2ccccc21 (stereo unspecified)	51.3% (inactive)
O=C(C1CCC(Cn2c(=O)c3sccc3n(Cc3ccccc3F)c2=O)CC1)N1CCCCC1 (stereo unspecified)	3.01% (inactive)
COc1ccc(OC)c(-n2nnc3c(sc4nc(C)c(Br)c(C)c43)c2=O)c1	-8.62% (inactive)
Cc1cn(C)c(CC(=O)NCc2ccccc2)c1C(=O)O	16.2% (inactive)
COc1cc(NC(=O)c2nc3ccccc3nc2C)cc(OC)c1OC	22.8% (inactive)
CC1CCCN1CCC(C(N)=O)(c1ccccc1)c1ccccc1 (stereo unspecified)	-15% (inactive)
COc1cc(OC)cc(C(=O)Nc2ccc3nc(Nc4cccc(C(F)(F)F)c4)cc(C)c3c2)c1	-92.6% (active)
CC(C)(C)Oc1ccccc1Nc1nc(NCCO)nc(N2CCCC2)n1	1.45% (inactive)
COc1cc(OC)cc(C(=O)Nc2c(C(=O)Nc3ccc(F)cc3)oc3ccccc23)c1	-7.35% (inactive)
CCn1c(CSc2nc(C)cc(C)n2)nnc1SCC(N)=O	-18.8% (inactive)
Cc1ccc(C(=O)Nc2ccc3[nH]c(=O)c(=O)[nH]c3c2)cc1	-0.693% (inactive)
CCn1c(=O)c(=O)n(CC)c2cc(N3CCCCC3)c(NC(=O)c3cccc(F)c3)cc21	-12.9% (inactive)
CCCCn1nc2ccccc2c1OCC	-7.88% (inactive)
COc1cccc2cc(C(=O)NCc3ccc(C)cc3)c(=N)oc12	-3.52% (inactive)
Cc1cc(Nc2cccc(C(F)(F)F)c2)nc2ccc(NC(=O)c3ccc(=O)[nH]c3)cc12	-15.4% (inactive)

SMILES	activity change, negative = inhibition
CC(C)CN1Cc2cc(N3CCCCC3)ccc2-n2nncc2C1	10.2% (inactive)
CCOc1cccc(CNC(=O)c2ccc(N3CCCC3)c(NC(=O)Nc3ccccc3CC)c2)c1	-10.9% (inactive)
Cc1c(CN2CCC(CO)(CCOc3ccccc3)CC2)[nH]c2ccc(Cl)cc12	-92.5% (active)
COc1cccc(NC(=O)CN(C)C(C)C(=O)Nc2ccc(C#N)cc2)c1 (stereo unspecified)	-15.8% (inactive)
COc1ccc(C)cc1-n1c(-c2ccc(C)cc2)cc2c1CC(C)(C)CC2=O	5.24% (inactive)
Cc1nc2ccc(S(=O)(=O)NC(C(=O)NCc3ccccc3Cl)C(C)C)cc2s1 (stereo unspecified)	-12.9% (inactive)
CCCc1nn2c(=O)cc(COC(=O)c3ccc(NC(=O)COc4ccc(F)cc4)cc3)nc2s1	-24.2% (inactive)
Cc1cc(S(=O)(=O)N2CCOCC2)ccc1OCC(=O)Nc1cccc(C(F)(F)F)c1	-13.9% (inactive)
CN1CCC[C@@H]1CCO[C@](C)(c1ccccc1)c1ccc(Cl)cc1	-62.4% (active)
COc1ccc(S(=O)(=O)N2CCOCC2)cc1NC(=O)CSc1ncnc2ccccc12	-109% (active)
CCCOc1ccc(C2c3c(-c4ccccc4O)n[nH]c3C(=O)N2Cc2cccnc2)cc1 (stereo unspecified)	8.52% (inactive)
Cc1nc(-c2nnc(SCC(=O)Nc3cc(C(F)(F)F)cc(C(F)(F)F)c3)n2C)cs1	18.5% (inactive)
COC(=O)c1ccc(C)c(NC(=O)Cn2c(C)csc2=O)c1	0.424% (inactive)
CCCCCn1c(=O)[nH]c2cc(C(=O)NCCCN3CCCCC3C)ccc2c1=O (stereo unspecified)	-19.8% (inactive)
O=C(NCc1ccccc1)C1=C[C@H](C2CC2)C[C@H](OCc2ccc(CO)cc2)O1	7.43% (inactive)
CCOc1cc(-c2noc(CCCC(=O)NC3CCCCC3)n2)ccc1OC	-89.7% (active)
Cn1c(=O)c2c(-c3ccccc3Br)n(Cc3ccccc3)cc2n(C)c1=O	-17.1% (inactive)
CC(C)CCC(C)NC(=O)c1ccc2nccnc2c1 (stereo unspecified)	43% (inactive)
O=C(Nc1cccn(Cc2ccccc2Cl)c1=O)NC1CCCCC1	-37.7% (inactive)
CNc1cncc(-c2cccc(C(=O)N3CCOCC3)c2)n1	16.3% (inactive)
CC(=O)c1ccc(S(=O)(=O)N2CCN(c3nc4c(C)c(C)ccc4cc3C#N)CC2)cc1	-87.3% (active)
CCN(CC)c1ccc2oc(=O)c(C)nc2c1	-70.4% (active)

SMILES	activity change, negative = inhibition
COc1ccc(Nc2ncc3c(n2)CCN(C(=O)OC(C)(C)C)C3)cc1	12.2% (inactive)
CN(C)S(=O)(=O)c1ccc(C(=O)N(Cc2cccnc2)c2nc3c(F)cc(F)cc3s2)cc1	0% (inactive)
O=c1ccc2c(-c3ccccc3S(=O)(=O)O)c3ccc(O)c(O)c3oc-2c1O	-91.7% (active)
COCCNS(=O)(=O)c1cc(-c2nn3c(C)nnc3c3ccccc23)ccc1C	6.92% (inactive)
COC(=O)C(C)C1Sc2ccccc2NC1=O (stereo unspecified)	-14.8% (inactive)
Cc1cc(Nc2ccc(Br)cc2F)n2ncnc2n1	3.15% (inactive)
Cc1ccn(C(CC(=O)c2ccc(Br)cc2)C(=O)O)n1 (stereo unspecified)	18.9% (inactive)
COc1ccc(-c2nc(CN3CCC(C(=O)NCc4ccccc4)CC3)c(C)o2)cc1OC	1.58% (inactive)
COc1ccc(CNC(=O)c2cc3cccc(OC)c3oc2=O)cc1	-88.7% (active)
CCOc1ccc(S(=O)(=O)N(CC(=O)NCCSCc2ccc(C)cc2)c2ccccc2)cc1	21.6% (inactive)
CC1CCCN(S(=O)(=O)c2ccc(C(=O)Nc3nnc(-c4ccncc4)o3)cc2)C1 (stereo unspecified)	-96.5% (active)
CC(=O)C[C@@H](O)CC(=O)[C@H]1OC(=O)CCCCCCc2ccccc21	6.44% (inactive)
COc1cccc(CNC(=O)C2CCCN(c3ncnc4c3nc3n4CCCCC3)C2)c1 (stereo unspecified)	-15.7% (inactive)
Cc1ccc(Cl)cc1N1CCN(C(=O)c2cn(C)c3ccc(S(=O)(=O)N(C)C4CCCCC4)cc3c2=O)CC1	19.9% (inactive)
COc1ccc(S(=O)(=O)N2CCN(C(=S)NCC3CCCO3)CC2)cc1OC (stereo unspecified)	4.06% (inactive)
COc1ccc(N2CCN(c3nc(-c4ccccc4F)nc4ccccc34)CC2)cc1	-30% (inactive)
COc1ccc(C(=O)Nc2onc3c2CCCC3)cc1	1.09% (inactive)
O=C(Nc1ccc(Cl)cc1)c1csc([C@@H]2O[C@H](CO)[C@H](O)[C@H](O)[C@H]2O)n1	16.2% (inactive)
C[C@H](CO)N1C[C@H](C)[C@H](CN(C)C(=O)c2ccncc2)OCc2ccccc2-c2c(n(C)c3ccccc23)C1=O	-0.378% (inactive)
COC(=O)c1ccccc1NC(=O)c1cnn(-c2ccc(F)cc2)c1-n1cccc1	-4.4% (inactive)
CC(C)(C)Nc1nc(-c2ccccn2)nc2ccccc12	-100% (active)
Cc1ccc(Cl)cc1NC(=O)C1CCCN(c2cnccn2)C1 (stereo unspecified)	-33.4% (inactive) and -71.5% (active)

SMILES	activity change, negative = inhibition
O=c1c2ccccc2c(-c2ccccc2)nn1-c1ccccn1	-24.2% (inactive)
CCOC(=O)c1cccc(NC(=O)c2cc(S(=O)(=O)N3CCCC(C)C3)cn2C)c1 (stereo unspecified)	-10.5% (inactive)
CCOC(=O)CN1C(=O)C(O)(CC(=O)c2ccccn2)c2ccccc21 (stereo unspecified)	12.1% (inactive)
Cc1nn(CC(=O)N2CCN(c3cccc(C(F)(F)F)c3)CC2)c(=O)c2cc3sccc3n12	2.88% (inactive)
CCc1c(C)nc2c(OC)cccc2c1Cl	-75.4% (active)
Cn1cc(C(=O)c2ccc(Cl)cc2Cl)cc1C(=O)NN	-23.5% (inactive)
CCOC(=O)c1cnc2c(C)cc(C)cc2c1Nc1ccc(N2CCOCC2)cc1	6.54% (inactive)
CCOc1cc(-c2noc(CCC(=O)N3CCOCC3)n2)ccc1OC	2.89% (inactive)
Cc1cccc(NC(=S)N2CCC(C(=O)c3ccc(F)cc3)CC2)c1	15% (inactive)
Cc1cc(F)ccc1NS(=O)(=O)c1ccc(-n2cccn2)cc1	-27.3% (inactive)
COc1ccc(CNC(=O)CSc2nc3ccccc3nc2Cc2ccccc2)cc1	-15% (inactive)
COc1ccccc1-c1n[nH]nc1C1=CC(=O)CC(C)(C)C1	-4.89% (inactive)
OCC1(CCc2ccccc2)CCN(Cc2ccc3nsnc3c2)CC1	13.2% (inactive)
COc1ccc(S(=O)(=O)N2CCOCC2)cc1NC(=O)CSc1cc(C)ccc1C	-10.1% (inactive)
O=C(CCc1c[nH]c2ccccc12)NCCOc1ccccc1	-2.62% (inactive)
O=c1cc(-c2ccccc2)[nH]c2cc(F)ccc12	-67.4% (active)
COc1ccccc1NC(=O)COc1ccc(C(=O)OCC(=O)N(C(C)C)C(C)C)cc1OC	-9.98% (inactive)
COc1cccc(N(C(=O)C2COc3ccccc3O2)C(C(=O)NC2CCCCC2)c2ccc(O)cc2)c1 (stereo unspecified)	-15.7% (inactive)
CCc1nn(CC(=O)N2CCN(c3ccc(Cl)cc3)CC2)c(=O)c2cc3occc3n12	-13.8% (inactive)
Cc1ccc2c(c1)C(O)(CC(=O)c1cccc(-n3cccc3)c1)C(=O)N2 (stereo unspecified)	-9.59% (inactive)
